Data: PubChem BioAssay AID1259313 (Sanford-Burnham Center for Chemical Genomics, 2017)
The campaign covered roughly 340,000 compounds. About 8,500 (2.5%) were called active. This is one part of a sample in which actives are shown more often than they occur. Unmarked numbers belong to inactive results.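 How the source made its calls: active means melting temperature shift of at least 10% of the positive control shift, at one fixed dose; inactive means the rest.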

system: Glutamate receptor ionotropic, NMDA 3A (GRIN3A) ligand-binding domain; experiment: binders of NR3A ligand-binding domain, primary screen, biophysical, differential scanning fluorimetry, uHTS (AID 1259313); conditions: NR3A LBD differential scanning fluorimetry, at 25 µM, stronger effect = higher value, 0% = protein alone, 100% = glycine-bound protein

Structure (SMILES)	Tm shift relative to glycine control
O=C(COC(=O)c1ccncc1)Nc1ccc2c(c1)OCO2	-0.26%
O=C(Nc1nccs1)C1CCCN1S(=O)(=O)c1cccc2cccnc12 (configuration not stated)	0.08%
CC(C(=O)c1ccc(-c2ccccc2)cc1)[n+]1cccc(Br)c1 (configuration not stated)	-2.4%
COc1ccc(Br)cc1CN(C)C(=O)C1CC(=O)N(C2CCCC2)C1 (configuration not stated)	-0.58%
COc1ccc(NC(=O)c2cc(-c3ccc(C)o3)nc3ccccc23)cc1	3.74%
COc1cccc(Nc2nc(N)c([N+](=O)[O-])c(NCc3ccco3)n2)c1	-10.5%
Cc1cccc(C(=O)Nc2ccccc2C(=O)NCc2cccnc2)c1	-0.85%
O=C1c2ccccc2C(=O)C1C(=O)C1CC1	1.97%
COCC(=O)Nc1nnc(COc2ccccc2)s1	2.29%
COc1ccc(N2CCN(C(=O)c3ccccc3NC(=O)C3=C(C)OCCS3)CC2)cc1	-0.18%
COc1ccc(-c2cc(C(=O)N3CCN(Cc4ccc5c(c4)OCO5)CC3)on2)cc1OC	-2.25%
COc1cccc(/C=C2\Sc3ccc(C(=O)NCC4CCCO4)cc3N(C)C2=O)c1 (configuration not stated)	-11.6%
CC1CCCC(NC(=O)c2cc(S(=O)(=O)N3CCCCC3)ccc2Cl)C1C (configuration not stated)	-1.61%
COc1cccc(CNC(=O)CCC2CCCN(Cc3ccc(OC(F)F)cc3)C2)c1 (configuration not stated)	1.06%
O=[N+]([O-])c1cc(C(F)(F)F)ccc1NCCc1ccncc1	0.61%
Cc1ccc(S(=O)(=O)N(CC(=O)Nc2cccc([N+](=O)[O-])c2)Cc2ccc(Cl)cc2)cc1	3.38%
CCn1c(SCC(=O)c2ccc3ccccc3c2)nnc1-c1cccs1	-0.65%
COC(=O)C1(C)NC(c2ccc(C)cc2)C2C(=O)N(c3ccc(F)cc3)C(=O)C21 (configuration not stated)	2.13%
C/C(=N\N)c1c(-c2ccccc2)c2cc(Br)ccc2[nH]c1=O	-2.09%
O=C(CN1CCOCC1)Nc1c(Cl)cc(Cl)cc1Cl	-2.33%
CCN(CC)c1ccc(NC(=O)c2ccc(=O)[nH]c2)cc1S(=O)(=O)Nc1ccc(OC)cc1	-4.98%
COC(=O)c1cn(C)c2ccc(S(=O)(=O)N3CC(C)CC(C)C3)cc2c1=O (configuration not stated)	1.34%
COc1cc(CO)ccc1OCC(=O)Nc1cccc2ccccc12	1.02%

Structure (SMILES)	Tm shift relative to glycine control
CN(C)c1ccc(/C=C/C(=O)c2ccc(O)cc2)cc1[N+](=O)[O-]	5.36%
O=C(/C=C\c1ccc2c(c1)OCO2)NC1(C(=O)Nc2ccc3c(c2)OCCO3)CCCCC1	-13.2%
COc1ccc(-c2cc(C(=O)Nc3ccccc3O)c3ccccc3n2)cc1	21% (active)
COc1ccc(NC(=O)c2cc(-c3cc(OC)c(OC)c(OC)c3)nc3ccccc23)c(OC)c1	1.42%
CCn1c(=S)sc2c(=O)n(CC(=O)Nc3cccc(Br)c3)c(C)nc21	19% (active)
COc1ccc(Cn2c(=S)[nH]c3cc(C(=O)N4CCCCC4)ccc3c2=O)cc1	0.18%
O=C(NCCOc1ccccc1F)Nc1ccc(Br)cc1	16.4% (active)
Cc1cccc(OCc2nnc(SCc3nc4cc(C(F)(F)F)ccc4c(=O)[nH]3)o2)c1	15.6% (active)
CCOc1ccc(S(=O)(=O)Nc2nccs2)cc1	-0.76%
O=C(N/N=C/c1c(Cl)[nH]c2ccccc12)c1sc2ccccc2c1Cl	28.2% (active)
CCC(C)NC(=O)C1c2ccccc2C(=O)N1Cc1ccccc1 (configuration not stated)	0.89%
CC(C)C(C(=O)NCc1ccco1)N(CC1CCCO1)C(=O)CNS(=O)(=O)c1ccc(F)cc1 (configuration not stated)	0.85%
Cc1ccc(N=C2NC(=O)/C(=C/C=C/c3ccco3)S2)cc1C	9.42%
COc1ccc(CCNC(=O)CSc2nnc3ccc(-c4ccncc4)nn23)cc1	-0.92%
CCOc1ccc(N=C2NC(=O)S/C2=C\c2ccc(O)cc2)cc1	15.1% (active)
CCOC(=O)C1CCN(C(=O)COC(=O)C2CCN(S(=O)(=O)c3ccc4c(c3)OCCO4)CC2)CC1	-0.43%
O=C(Nc1ccc(Br)cc1)c1cccc(NC(=O)C2C3CC4OC(=O)C2C4C3)c1 (configuration not stated)	-8.89%
O=[N+]([O-])c1ccccc1SNc1ccccn1	1.04%
O=C(N/N=C/c1cccc(O)c1)c1cc2c(ccc3ccccc32)o1	25.4% (active)
NS(=O)(=O)c1ccc(CCNC(=O)CN2C(=O)c3ccccc3S2(=O)=O)cc1	3.53%
Cc1c(C=O)c2ccccc2n1CCOc1ccccc1	-1.12%
Cc1ccccc1N(C(=O)Cc1cccs1)C(C(=O)NC1CCCCC1)c1cn(C)nc1C (configuration not stated)	-0.71%
Cc1ccc(-c2nn(-c3ccccc3)cc2C(=O)NCCCN2CCCC2=O)cc1	-0.51%

Structure (SMILES)	Tm shift relative to glycine control
Cc1ccc(C(=O)NNC(=O)c2ccc3c(c2)OCCO3)cc1	1.65%
CCOC(=O)N1CCN(S(=O)(=O)c2ccc(Br)cc2)CC1	-0.87%
CC(=O)c1ccc(NC(=O)CCNS(=O)(=O)c2cc(Br)cnc2N)cc1	-12.8%
O=C(O)c1ccc(/C=N/NC(=O)c2ccc(Br)cc2)cc1	-0.55%
COc1cc(NC(=O)c2cc([N+](=O)[O-])ccc2Br)ccc1NC(=O)c1ccco1	-2.17%
CCCc1cc(=O)oc2c(C)c(OC(C)C(=O)NCC(O)c3ccccc3)ccc12 (configuration not stated)	0%
CCOC(=O)C1=C(C)c2ccccc2OC1C(=O)OCC (configuration not stated)	0.67%
CC[C@]1(C(=O)OC)[C@H]2C(=O)N(Cc3ccccc3)C(=O)[C@H]2[C@H]2CN=C(SCc3ccccc3)N21	-1.15%
Cc1cccc(-n2c(C)cc(/C=N\NC(=O)c3cccs3)c2C)c1	11.5% (active)
CC(NC(=O)c1ccccc1)C(=O)OCC(=O)Nc1cccc(S(=O)(=O)N2CCCC2)c1 (configuration not stated)	-1.26%
COc1ccc(Nc2cc(=O)oc3ccccc23)cc1	13.9% (active)
CNC(=O)c1nnn(-c2ccccc2)c1C(=O)NC	4.23%
COc1cc2c(-c3ccc4c(c3)OCO4)c(-c3ccsc3)oc(=O)c2cc1OC	12.9% (active)
COc1ccc2c(c1)C(SCC(=O)NCc1ccccc1)CC(C)(C)O2 (configuration not stated)	-0.16%
N#Cc1c(N)sc2c1CCN(C(=O)OCc1ccccc1)C2	-2.92%
COc1ccc(C2C(C#N)=C(N)Oc3cc(N)ccc32)cc1OC (configuration not stated)	-4.08%
Clc1ccc(Nc2nc(-c3cccs3)cs2)nc1	23% (active)
COc1ccc(S(=O)(=O)NCC(c2ccco2)N2CCOCC2)cc1 (configuration not stated)	0.48%
Cc1nc2ccc(NC(=S)N3CCC(C)CC3)cc2nc1C	-0.26%
Cc1ccc(S(=O)(=O)N(C)c2ccc(OCC(=O)OCC(=O)N(CC#N)c3ccccc3)cc2)cc1	2.35%
CCCCn1c(N)c(N(CCOC)C(=O)c2cccc(OCc3ccccc3)c2)c(=O)[nH]c1=O	1.68%
NC(=S)c1ccc(C(N)=S)o1	9.83%
Cc1cc(NS(=O)(=O)c2ccc(NC(=O)C(C)Oc3cccc(C)c3C)cc2)nc(C)n1 (configuration not stated)	3.5%

Structure (SMILES)	Tm shift relative to glycine control
CC(=O)Nc1ccc(S(=O)(=O)NC2(C(F)(F)F)C(=O)NC(C)=C2C#N)cc1 (configuration not stated)	-1.26%
O=C(NC1(C(F)(F)F)NC(=O)N(C2CCCCC2)C1=O)c1ccco1 (configuration not stated)	1.55%
CCN(CC)c1ccc(NC(=O)C2CCC(CNc3c(N4CCCC4)c(=O)c3=O)CC2)c(C)c1 (configuration not stated)	1.77%
CCOc1ccccc1NC(=O)Cn1ncc2ccc([N+](=O)[O-])cc21	1.06%
CCc1ccc(-c2cc(C)no2)cc1S(=O)(=O)NCCc1ccc(S(N)(=O)=O)cc1	-4.05%
CSCCC(NC(=O)c1ccccc1)C(=O)N1CCN(Cc2ccc(Cl)cc2)CC1 (configuration not stated)	18.1% (active)
CC(CNC(=O)Cn1cnc2c(OCc3ccccc3)ncnc21)c1ccccc1 (configuration not stated)	16.8% (active)
CN(CC(=O)Nc1ccccc1[N+](=O)[O-])Cc1ccc(Br)cc1	-2.8%
O=C(Nc1ccc(Sc2ccc(Br)cc2)cc1)c1ccco1	11.6% (active)
Cc1cc(C)cc(NC(=O)Cn2cnc3c(nnn3Cc3ccc(F)cc3)c2=O)c1	3.35%
O=C(CN1C(=O)CC(c2ccccc2)S(=O)(=O)c2ccccc21)NC1CCCC1 (configuration not stated)	-2.04%
CCOC(=O)C(C)Sc1nc2ccccc2c(=O)n1CC1CCCCC1 (configuration not stated)	15.7% (active)
CCOC(=O)C1CCN(C(=O)CN2C(=O)NC(C)(c3ccc4cc(OC)ccc4c3)C2=O)CC1 (configuration not stated)	0.17%
N#CCC(=O)N/N=C/c1ccc(SCC(=O)Nc2ccccc2)o1	12.7% (active)
CCc1ccccc1NC(=O)CSc1nnc([C@@H](NC(=O)OC(C)(C)C)C(C)CC)o1 (some centres not stated)	-1.3%
Nc1nc(SCC(=O)Nc2ccc(Cl)cc2C(F)(F)F)n[nH]1	0.67%
Cc1ccc(OCC(=O)Nc2ccc(C(=O)O)cc2NC(=O)COc2ccc(C)c(C)c2)cc1C	-0.84%
CC1=C(C)CC(C(=O)NC(C)CCc2ccccc2)C(C(=O)O)C1 (configuration not stated)	-2.66%
O=C(Nc1ccc(OCC(=O)N2CCOCC2)cc1)c1cc(F)c(F)cc1Cl	-1.28%
Cc1ccc(NC(=S)Nc2ccc(F)cc2)cc1	-4.68%
CCOc1[nH]n(-c2ccc(Cl)cc2)c(=O)c1C=Nc1ccc(O)cc1	5.05%
CCN(CC)CCCC(C)n1c2nc(=O)[nH]c(=O)c-2nc2cc(Cl)ccc21 (configuration not stated)	-386%
OCCCNc1nccc(-c2cc(Nc3cccc(Cl)c3)ncn2)n1	21.3% (active)
